MCL1 BIM primary = inhibitors of MCL1 binding to BIM-BH3, primary screen, biochemical, fluorescence polarization; Induced myeloid leukemia cell differentiation protein Mcl-1 (Homo sapiens), Q07820; GST-MCL1 / FITC-Bim-BH3 fluorescence polarization; inhibition, % at 10.9 µM; 320,000 tested, 0.68% active; AID 2057, 2009;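 active means inhibition above the mean inhibition of all tested compounds plus 3 SD, set per campaign, cut at about 40% in these data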;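 further: 0% = DMSO wells and 100% = unlabeled Bim-BH3 peptide control; higher means more loss of mP so more displacement of Bim peptide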
E coli Lon inh = inhibitors of E. coli Lon protease, primary screen, biochemical, fluorescence polarization; P0A9M0; 360,000 tested, 0.42% active; inhibition, % at 7.94 µM; purified E. coli Lon protease; AID 602123, 2011; in the data active means inhibition above about 13%, passing the limit was not always enough;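 further: 0% = enzyme with probe and DMSO and 100% = no enzyme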
Target sequence (P0A9M0 whole entry, looked up): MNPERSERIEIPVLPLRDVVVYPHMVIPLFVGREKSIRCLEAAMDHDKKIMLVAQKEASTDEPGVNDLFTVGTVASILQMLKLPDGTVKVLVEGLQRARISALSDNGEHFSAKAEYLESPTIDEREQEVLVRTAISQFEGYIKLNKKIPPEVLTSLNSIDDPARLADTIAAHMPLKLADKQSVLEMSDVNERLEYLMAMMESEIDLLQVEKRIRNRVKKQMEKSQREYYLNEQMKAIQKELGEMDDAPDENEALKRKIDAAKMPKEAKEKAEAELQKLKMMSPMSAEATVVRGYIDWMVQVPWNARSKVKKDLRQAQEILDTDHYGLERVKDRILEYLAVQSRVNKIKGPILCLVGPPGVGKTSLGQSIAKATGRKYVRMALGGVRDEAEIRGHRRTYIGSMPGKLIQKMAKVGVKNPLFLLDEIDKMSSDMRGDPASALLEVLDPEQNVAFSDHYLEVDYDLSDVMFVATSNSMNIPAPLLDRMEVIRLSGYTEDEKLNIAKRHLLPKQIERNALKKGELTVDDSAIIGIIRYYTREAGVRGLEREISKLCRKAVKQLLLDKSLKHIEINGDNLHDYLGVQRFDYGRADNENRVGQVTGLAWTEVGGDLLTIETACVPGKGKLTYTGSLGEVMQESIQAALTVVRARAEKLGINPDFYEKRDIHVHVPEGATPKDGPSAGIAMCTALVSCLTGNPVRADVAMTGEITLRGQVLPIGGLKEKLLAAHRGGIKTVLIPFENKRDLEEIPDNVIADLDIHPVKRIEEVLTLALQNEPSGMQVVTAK
Bcl-xL primary = inhibitors of human Bcl-xL, primary screen, biochemical, fluorescence polarization, HTS; inhibition, % at 10.9 µM; Bcl-2-like protein 1 (Homo sapiens), Q07817; 320,000 tested, 0.7% active; GST-Bcl-xL / FITC-Bim BH3 peptide fluorescence polarization;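 active means inhibition above the mean of all tested compounds plus 3 SD, cutoff set per campaign, cut at about 30% in these data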;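 further: 0% = DMSO wells and 100% = unlabeled Bim-BH3 peptide competitor; inhibitors lower millipolarization by displacing the labeled peptide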
GLD-1 RNA inh = GLD-1/TGE RNA complex disruptors, primary screen, biochemical, fluorescence polarization. purified GLD-1 + fluorescein TGE RNA. 320,000 tested, 0.44% active. AID 2280, 2010. Female germline-specific tumor suppressor gld-1 (Caenorhabditis elegans), Q17339. inhibition, % at 5.96 µM;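 active means percent inhibition above a per-plate cutoff, the plate mean of test compounds plus 3 SD, cut at about 30% in these data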;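 further: 0% = DMSO wells with GLD-1 and probe and 100% = wells lacking GLD-1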
MEX-5 binding = MEX-5 zinc finger RNA-binding disruptors – biochemical, C. elegans, fluorescence polarization, MLPCN library, primary screen; Zinc finger protein mex-5 (Caenorhabditis elegans), Q9XUB2; MEX-5/FITC-TCR2 RNA binding; stronger effect = lower value; activity score (negative = inhibition of binding), % at 10 µM; 300,000 tested, 0.38% active; AID 1832, 2009;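 active means inhibition past about -25% in most replicates, and total fluorescence under double the plate's negative control median, limit read from the data; inconclusive means replicates evenly split on the limit, or fluorescence at least double controls; inactive means too little inhibition in most replicates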;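 further: 0% = DMSO and -100% = 5 µM competing unlabeled TCR2 RNA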
BCLXL inh confirm = Bcl-xL inhibitors blocking Bim BH3 binding, confirmation, counter-screen for MCL1 inhibitor project, biochemical, fluorescence polarization; shares compounds with MCL1 BIM primary; GST-Bcl-xL / FITC-Bim BH3 peptide FP binding; inhibition, % at 10.9 µM; 1,700 tested, 54% active; AID 2166, 2009;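 active means inhibition above a cutoff equal to the mean inhibition of all tested compounds plus 3 SD, cut at about 30% in these data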;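 further: 0% = DMSO wells and 100% = unlabeled Bim BH3 control peptide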
MCL1 inh confirm = inhibitors of MCL1 binding to BIM-BH3, confirmation, biochemical, fluorescence polarization, triplicate; 1,700 tested, 61% active; shares compounds with MCL1 BIM primary; inhibition, % at 10.9 µM; GST-MCL1 / FITC-Bim-BH3 fluorescence polarization;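 active means inhibition above the average of all tested compounds plus 3 SD, cut at about 40% in these data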;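 further: 0% = DMSO wells and 100% = unlabeled Bim-BH3 control peptide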
GLD-1 TGE cf = GLD-1/TGE RNA binding inhibitors, retest, confirmation, biochemical, fluorescence polarization, triplicate | shares compounds with GLD-1 RNA inh | GLD-1/FL-TGE RNA fluorescence polarization | inhibition, % at 5.96 µM | 550 tested, 10% active | AID 2459, 2010;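 active means average inhibition across triplicates above the hit cutoff set in the primary screen, cut at about 32% in these data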;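 further: 0% = GLD-1 with RNA probe and DMSO and 100% = wells lacking GLD-1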
eLon confirm = E. coli Lon protease inhibitor retest, confirmation, biochemical, fluorescence polarization. shares compounds with E coli Lon inh. purified E. coli Lon. AID 602230, 2012. inhibition, % at 7.94 µM. 1,400 tested, 31% active; in the data active means inhibition above about 16%;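 further: 0% = enzyme with probe and DMSO and 100% = no enzyme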
* = called active by the depositor; ? = inconclusive; / = no result shown; + = active, no number. The list is not random: actives were taken first. Their share in the collection is about 1.4%.

SMILES | MCL1 BIM primary | E coli Lon inh | Bcl-xL primary | GLD-1 RNA inh | MEX-5 binding | BCLXL inh confirm | MCL1 inh confirm | eLon confirm | others
COC(=O)c1ccc2c(c1)SC1=C(CCCC1=O)N2 | 176.8* | 34.9* | 148.5* | 96.2* | -2.0 | 118.2* | 161.0* | 100.3* | GLD-1 TGE cf=47.9*
C=CCN1C=C2C(=O)C(C)(OC(=O)c3ccc(OC)cc3)C(=O)C(c3ccco3)=C2C=C1CCCC (stereo unspecified) | 71.3* | 41.5* | 67.2* | 53.8* | -5.2 | 41.3* | 61.8* | 9.1
COc1cc(NCCCCCCN)c2ncccc2c1OC | / | 6.8 | / | / | / | / | / | /
CSc1ccccc1-c1nnc(-c2ccc(Cl)cc2Cl)o1 | -8.5 | 0.3 | -0.1 | 2.1 | 1.3 | / | / | /
O=c1c2ccccc2[nH]c2ccc(O)cc12 | 89.3* | 84.0* | 74.3* | 108.1* | -5.9 | 97.8* | 144.8* | 71.2*
O=C1Nc2ccccc2N=C(c2ccccc2)C1N(C(=O)c1ccnc2ccccc12)c1ccccc1 (stereo unspecified) | / | 8.2 | / | / | / | / | / | /
C#CCN1c2ccccc2Sc2cccnc21 | + | 165.5* | + | 92.5* | -10.6 | 26.6 | 38.9 | 20.8*
O=C1CCN2C=Nc3cccc4ccc1c2c34 | + | + | + | 169.2* | ? | 191.8* | + | +
COc1[nH]c(/N=C/c2ccccc2)c(C#N)c1C#N | 194.0* | 149.0* | 160.3* | 159.1* | -59.5* | 50.1* | 40.2* | 8.2
O=C1C2C3C=CC(C4CC34)C2C(=O)N1/N=C/c1ccc(-c2ccc(F)cc2[N+](=O)[O-])o1 (stereo unspecified) | 83.9* | 18.6* | 74.1* | 55.2* | -5.8 | 19.9 | 29.9 | 71.1* | GLD-1 TGE cf=-8.0
CC(=O)c1c(C(C)=O)c(C)n(-c2cccc([N+](=O)[O-])c2)c1C | 8.3 | -5.3 | 4.7 | 1.2 | -0.8 | / | / | /
Nc1c(C(=O)NC2CC2)c2nc3ccccc3nc2n1-c1ccc2c(c1)OCO2 | 61.1* | 18.8* | 42.4* | 27.1 | -7.5 | 34.8* | 41.7* | 30.6*
CN1/C(=N\O)c2cccc3cccc1c23 | 15.1 | -2.2 | 10.2 | 14.7 | 1.1 | / | / | /
O=Cc1c(N2CCN(c3ccccc3)CC2)nc2ccccn2c1=O | -1.5 | -0.9 | 8.1 | -2.4 | -3.1 | / | / | /
Cc1ccc(C2=CC(c3ccc(C)cc3)n3ncnc3N2)cc1 (stereo unspecified) | 19.6 | 9.4 | 18.8 | 27.2 | -1.5 | / | / | /
O=C(O)c1[nH]c2ccccc2c1C(c1cc(Cl)cc([N+](=O)[O-])c1O)c1c(C(=O)O)[nH]c2ccccc12 | 50.6* | 28.1* | 12.5 | 9.4 | -61.3* | 10.2 | 27.2 | 19.5*
O=C(COC(=O)c1cc(-c2cccc3ccccc23)nc2ccccc12)NC1CCS(=O)(=O)C1 (stereo unspecified) | 185.3* | 177.9* | 151.8* | 97.4* | -16.3 | 63.3* | 80.3* | 14.9
CN(C)C(=O)c1cccc(-c2cccc(-c3nc(C(=O)NCc4ccccc4)cc4c3[C@H](CCO)N(S(=O)C(C)(C)C)C4)c2)c1 (stereo partly specified) | / | -23.3 | / | / | / | / | / | /
O=[N+]([O-])c1ccccc1S(=O)c1ccccc1[N+](=O)[O-] | / | -9.9 | / | / | / | / | / | /
CCc1ccc(C(O)c2ncc(-c3cccc(OC)c3)[nH]2)cc1 (stereo unspecified) | / | -17.0 | / | / | / | / | / | /
CC1(C)c2ccccc2N2CC(=O)N(CC(N)=O)C21C (stereo unspecified) | 105.8* | 125.3* | 96.7* | 84.8* | 7.7 | 75.0* | 102.6* | 89.5*
COc1ccc2c(c1)c1nc3ccccc3nc1n2Cc1ccc(OC)c(OC)c1 | 55.1* | 96.7* | 49.5* | 52.5* | -26.5* | 59.7* | 62.3* | 12.3
CCN(C(=O)COC(=O)c1cc(-c2cccc3ccccc23)nc2ccccc12)C1CCS(=O)(=O)C1 (stereo unspecified) | 97.7* | 39.9* | 91.0* | 38.6* | / | 49.6* | 73.5* | 18.1* | GLD-1 TGE cf=12.0
COCC1CCN(Cc2c(C(=O)N3CCN(C4CCCCC4)CC3)nc3ccccn23)C1 (stereo unspecified) | 57.2* | 25.8* | 51.6* | 30.5 | -19.1 | 14.6 | 15.4 | -2.9
N#CC(C(=O)NCCc1ccccc1)c1nc2ccccc2nc1N1CCCCC1 (stereo unspecified) | 3.3 | 5.1 | 8.2 | 3.8 | ? | / | / | /
SMILES | MCL1 BIM primary | E coli Lon inh | Bcl-xL primary | GLD-1 RNA inh | MEX-5 binding | BCLXL inh confirm | MCL1 inh confirm | eLon confirm | others
CCN1C(=O)c2cccc3c(N)ccc(c23)C1=O | + | + | + | + | ? | + | + | +
NC(COCc1ccccc1)c1csc(Nc2ccc(C(=O)c3ccccc3)cc2)n1 (stereo unspecified) | / | -3.2 | / | / | / | / | / | /
Nc1cnccc1C(=O)O | 124.7* | 131.0* | 106.9* | 97.7* | -29.9* | 143.7* | 174.3* | 79.9*
Cc1ccc(S(=O)(=O)N2C[C@H]3[C@H]4C(=O)N(c5ccccc5)C(=O)[C@H]4C[C@H](OC(=O)NCc4ccccc4)[C@@]3(O)C2)cc1 | / | -7.3 | / | / | / | / | / | /
CN(C)c1ccc(NC(=S)Nc2ccc3c(c2)c(=O)n(C)n3-c2ccc(C(C)(C)C)cc2)cc1 | / | 6.8 | / | / | / | / | / | /
O=C(N/N=C/c1ccc(Cl)cc1Cl)c1ccncc1 | 1.1 | 1.4 | -1.6 | -2.8 | -1.7 | / | / | /
CCN1C=C(Cc2ccccc2C)C2=C(C1)C(c1ccccc1C)C(C#N)=C(N)O2 (stereo unspecified) | 11.6 | -16.3 | 11.2 | 24.7 | 4.7 | / | / | /
O=Cc1ccc2noc(-c3ccc(F)cc3)c2c1 | 106.2* | 20.2* | 101.0* | 102.7* | ? | 122.9* | 162.7* | 109.6*
O=C1c2cccc3c(O)ccc(c23)C(=O)N1Cc1ccccc1 | + | + | + | + | ? | + | + | +
N#CC1=C(N)C(C#N)(C#N)[C@H](c2ccncc2)[C@H]2CN(C(=O)OCc3ccccc3)CC=C12 | 8.3 | -6.1 | 16.1 | 8.9 | -3.5 | / | / | /

Source: PubChem BioAssay
